This excerpt belongs to a sample that is enriched for hits.
DUX4 txn inh = inhibitors of DUX4-driven ZSCAN4 reporter expression, primary screen, 293T cells, Gaussia and Italica luciferase; 293T-iDUX4 ZSCAN4-Gaussia luciferase reporter, 24 h; stronger effect = lower value; activity change, negative = inhibition, % (no concentration beside the values); actives 0.8% (n = 37,000); AID 1224904, 2016;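 active means mean inhibition of at least 10% in the main channel, exceeding the control channel by a set limit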;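 further: 0% = median of neutral control wells and -100% = median of positive control wells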
An asterisk follows results filed as active; ! = a repeat was not active.

SMILES | DUX4 txn inh
CCCC(=O)N1CC2(C1)CN(Cc1ccncc1)[C@H](CO)c1[nH]c3cc(OC)ccc3c12 | 9.7
O=C(NCC[C@H]1CC[C@@H](NS(=O)(=O)c2ccc(Cl)cc2)[C@H](CO)O1)Nc1ccc(F)cc1 | 3.6
Cc1ccc(S(=O)(=O)N2[C@@H]3CNC[C@H]2C3c2ccc(-c3ccc(C#N)cc3)cc2)cc1 (stereo partly drawn) | 17.1
C[C@H]1CC=CC[C@H](c2ccccc2)NC(=O)[C@@H](Cc2ccccc2)N(C)C(=O)c2ccccc2O1 (mixture of isomers) | -3.1
CC(C)CC#Cc1ccc([C@H]2[C@H]3CN(C(=O)c4cccc(F)c4)CC(=O)N3[C@H]2CO)cc1 | -3.5
O=S(=O)(c1cccc(F)c1)N1[C@@H]2CNC[C@H]1C2c1ccc(-c2cccnc2)cc1 (stereo partly drawn) | -0.9
Cc1ccccc1S(=O)(=O)N1CCCCN2[C@@H](CO)[C@@H](c3ccc(-c4cccnc4)cc3)[C@@H]2C1 | -0.5
COc1ccc(CN2CC3(C2)CN(C(=O)Nc2ccc(F)cc2)[C@@H](CO)c2[nH]c4cc(OC)ccc4c23)cc1 | -39.3*
O=C(C1CC1)N1CCCCN2[C@H](C1)[C@@H](c1ccc(C#CC3CCCC3)cc1)[C@@H]2CO | -24.5*
Cc1cccc(-c2ccc(C3[C@@H]4CN(Cc5cccnc5)C[C@H]3N4)cc2)c1 (stereo partly drawn) | 20.4
COc1cccc(-c2ccc(C3[C@@H]4CN(S(=O)(=O)c5cccc(Cl)c5)C[C@H]3N4)cc2)c1 (stereo partly drawn) | -6.7
O=C(O)C[C@H]1CC[C@H](NC(=O)CCN2CCCCC2)[C@H](CO)O1 | 1.7
C[C@H](CO)N1C[C@H](C)[C@@H](CN(C)Cc2cccc(C(F)(F)F)c2)OCc2ccccc2-c2c(n(C)c3ccccc23)C1=O | -54.1*
Cc1nn(C)cc1NC(=O)C[C@@H]1CC[C@@H]2[C@@H](COc3ccc(NC(=O)NC(C)C)cc3C(=O)N2C)O1 | 1.6
N#Cc1ccc(-c2ccc(C3[C@@H]4CN(C(=O)C5CCCCC5)C[C@H]3N4)cc2)cc1 (stereo partly drawn) | -52.3*!
C[C@@H]1CN([C@H](C)CO)C(=O)c2c(c3ccccc3n2C)-c2ccccc2CO[C@@H]1CN(C)Cc1cccc2c1OCCCO2 | -6.4
CN(C)C(=O)c1ccc(-c2ccc(C3[C@@H]4CN(Cc5cncnc5)C[C@H]3N4)cc2)cc1 (stereo partly drawn) | 17.3
CN(C)C(=O)c1cccc(-c2ccc(C3[C@@H]4CN(Cc5ccccc5F)C[C@H]3N4)cc2)c1 (stereo partly drawn) | -17.5*!
COc1ccc(S(=O)(=O)N2[C@@H]3CNC[C@H]2C3c2ccc(-c3ccccc3OC)cc2)cc1 (stereo partly drawn) | 12.5
CS(=O)(=O)N1[C@@H]2c3ccc(-c4ccc(F)cc4)c(=O)n3C[C@@H]2[C@@H](CO)[C@@H]1C(=O)O | 8.8
CN(C)Cc1cn(CC[C@@H]2CC[C@H](NS(=O)(=O)c3ccc(-c4ccccc4)cc3)[C@@H](CO)O2)nn1 | -4.3
Cc1ccccc1S(=O)(=O)N1CCCCN2[C@@H](CO)[C@H](c3ccc(-c4cccc(F)c4)cc3)[C@@H]2C1 | -46.9*
O=C(Nc1nccs1)[C@H]1[C@H](CO)[C@H]2Cn3c(cccc3=O)[C@@H]1N2C(=O)C1CCCCC1 | 6.1
C[C@@H]1CN([C@@H](C)CO)C(=O)c2c(c3ccccc3n2C)-c2ccccc2CO[C@@H]1CN(C)Cc1ccc(C(F)(F)F)cc1 | -27.1*
COc1ccc2c3c([nH]c2c1)[C@@H](CO)N(C(=O)c1ccccc1)CC31CN(C(=O)NC(C)C)C1 | 4.0
SMILES | DUX4 txn inh
CN(C)C(=O)c1cccc(-c2ccc(C3[C@@H]4CN(S(=O)(=O)c5cccc(Cl)c5)C[C@H]3N4)cc2)c1 (stereo partly drawn) | -28.2*
COc1ccc2c3c(n(C)c2c1)[C@H](CO)N(C)CC31CN(C(=O)NC(C)C)C1 | 5.5
CCCC(=O)N1CCC2(CC1)CN(Cc1nccs1)[C@H](CO)c1[nH]c3cc(OC)ccc3c12 | -1.4
C[C@H](NC(=O)[C@@H]1[C@@H](CO)[C@@H]2Cn3c(ccc(-c4ccccc4F)c3=O)[C@H]1N2C)c1ccccc1 | -1.6
O=S(=O)(c1ccccc1)N1CCCCN2[C@H](CO)[C@H](c3ccc(C#Cc4cccnc4)cc3)[C@@H]2C1 | -56.4*
O=C(C1CCOCC1)N1C[C@@H]2N[C@H](C1)C2c1ccc(-c2cccc(F)c2)cc1 (stereo partly drawn) | -7.8
C[C@H]1CN([C@@H](C)CO)C(=O)c2c(c3ccccc3n2C)-c2ccccc2CO[C@@H]1CN(C)S(=O)(=O)c1ccc([N+](=O)[O-])cc1 | -4.9
COc1ccc2c3c([nH]c2c1)[C@H](CO)N(C(=O)c1cccnc1)CC31CCN(C(=O)c2cccnc2)CC1 | 8.9
O=C(C1CC1)N1CC2(C1)[C@H](c1ccccc1)[C@@H](CO)N2C(=O)CC1CC1 | 3.7
CN(C)C(=O)c1cccc(-c2ccc(C3[C@@H]4CN(C(=O)Nc5ccccc5F)C[C@H]3N4)cc2)c1 (stereo partly drawn) | 2.7
CS(=O)(=O)N1C[C@@H]2N[C@H](C1)[C@@H]2c1ccc(-c2ccccc2)cc1 | -50.6*
COc1cccc(-c2ccc(C3[C@@H]4CN(S(=O)(=O)c5ccccc5)C[C@H]3N4)cc2)c1 (stereo partly drawn) | -20.4*
C[C@@H]1CN([C@@H](C)CO)C(=O)c2c(c3ccccc3n2C)-c2ccccc2CO[C@@H]1CN(C)C(=O)c1ccncc1 | 1.1
C[C@H]1CN([C@@H](C)CO)C(=O)c2cccc(NC(=O)Nc3ccc(F)cc3)c2O[C@H]1CN(C)CC1CCCCC1 | 1.3
CO[C@@H]1CN(C)C(=O)c2ccc(NC(=O)Nc3c(C)noc3C)cc2OC[C@@H](C)N(C)C[C@H]1C | 5.0
O=C(NCc1ccc(F)cc1)[C@H]1[C@H](CO)[C@H]2Cn3c(cccc3=O)[C@@H]1N2C(=O)C1CC1 | -2.5
C(=C\c1ccc(C2[C@@H]3CN(Cc4ccc5c(c4)OCO5)C[C@H]2N3)cc1)/c1ccccc1 (stereo partly drawn) | -40.8*!
O=S(=O)(c1ccccc1)N1CCCCN2[C@H](C1)[C@@H](c1ccc(C#Cc3cccnc3)cc1)[C@@H]2CO | 0.3
CC(C)CC#Cc1ccc([C@@H]2[C@@H](CO)N3C(=O)CN(C(=O)c4cccc(F)c4)C[C@H]23)cc1 | 0.2
CC(C)[C@H]1C(=O)N[C@H](c2cccc(Cl)c2)CC=CC[C@H](C)Oc2ccccc2C(=O)N1C (mixture of isomers) | -5.8
COc1ccc2c3c([nH]c2c1)[C@H](CO)N(C(=O)Nc1ccc(F)cc1)CC31CN(CC2CC2)C1 | 1.9
O=C([C@@H]1[C@@H](CO)[C@@H]2Cn3c(ccc(C4=CCCCC4)c3=O)[C@H]1N2)N1CCCCC1 | -0.2
C[C@H](O)C#Cc1ccc2c(c1)O[C@@H](CN(C)C(=O)C1CCCCC1)[C@@H](C)CN([C@@H](C)CO)S2(=O)=O | 1.4
CN(C)C(=O)c1cccc(-c2ccc(C3[C@@H]4CN(C(=O)Cc5ccccc5)C[C@H]3N4)cc2)c1 (stereo partly drawn) | 9.2
O=C(CN1CCOCC1)NCC[C@@H]1CC[C@@H](NC(=O)Cc2ccccn2)[C@@H](CO)O1 | -3.6
O=C(c1ccncc1)N1CC2(C1)[C@H](c1ccccc1)[C@@H](CO)N2Cc1ccccn1 | 2.3
CC(=O)N1C[C@@H]2N[C@H](C1)C2c1ccc(-c2ccccc2)cc1 (stereo partly drawn) | 1.0
COc1cccc(CN2C[C@@H]3N[C@H](C2)C3c2ccc(-c3ccccc3C)cc2)c1 (stereo partly drawn) | -34.6*!
CC[C@H]1C/C=C\C[C@@H](c2ccc(F)cc2)NC(=O)CCC(=O)N1 | 4.4
Cc1cccc(-c2ccc([C@H]3[C@@H](CO)N4CCCCN(S(=O)(=O)c5ccccc5F)C[C@@H]34)cc2)c1 | -3.1
